± gives the standard deviation of the averaged measurements. Whole data set: some 25,000 sequences, median “ln(normalized median fluorescence intensity)” near 7.9, cut for the highest 2% near 11. Many of the other results were omitted from the sample, so the highest values are more common in it than they were.
Tested on: PfAP2-I AP2 domain 3 (GST-tagged)
Assay: gcPBM binding intensity (ln(normalized median fluorescence intensity)); higher = stronger DNA binding
Summary of the method: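 DNA-binding domains from P. falciparum, fused to GST and produced in E. coli, were put on an Agilent 4 × 180k double-stranded probe array for 1 h in 1× PBS holding 1% milk, 0.2 mg/ml BSA, 0.5% salmon testes DNA and 0.03% Triton X-100. Probes were primer-extended, 36 bp long and drawn from intergenic genomic regions, with negative controls included. After Alexa488 anti-GST antibody detection and a 488 nm scan, binding intensity was set as the highest Masliner-normalised natural-log median intensity across replicate spots of either probe orientation.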

Row | Sequence | gcPBM binding intensity (ln)
1 | AAAAAAAAAAGAAACACACACATATAGATTTATAAC [CACACA_site6927] | 7.69 ± 0.69
2 | ACGGAAAAAGAAAAGGTGCATATGGACACAATATAT | 10.85 ± 0.099
3 | AAATTCCACGGACACACACACATATAAATAAATAAA [CACACA_site4811] | 8.23 ± 0.37
4 | ATACTATTTAAATGGGTGCTAAAAATAACAAAAATT | 9.65 ± 0.085
5 | CATATGTTATATGTAGTGCATTACTATAGGATTTAT [GTGCAC_site9860] | 11.4 ± 0.64
6 | TTTTTATAGAATTTAACACACATTTCATATAAAAAA [CACACA_site7453] | 7.86 ± 0.47
7 | ATAAATAATTATATATGTACACATTATGAATGGATA [XGTACX_site8336] | 7.78 ± 0.4
8 | AATATTTTATATGTAGTGCATTACTATAGGATTTAT [GTGCAC_site9424] | 11.4 ± 0.74
9 | AACCCTTTTGATTTTTCTTTTTTTTTTTTTTTAAAT [CACACA_negctrl_site1667] | 7.5 ± 0.69
10 | AATCTAATATAATGCACACATAAAAAAAAAATCAAA [CACACA_site2714] | 10.7 ± 0.74
11 | ATATATATATATGAAAGTACACATCTATTTTTTCTT [XGTACX_site6059] | 9.29 ± 0.18
12 | TTAGCAACTATTACTACACACATTTTTATATAACTT [CACACA_site6762] | 7.84 ± 0.59
13 | TAATAAAAAAAGTGCACACACATAATATATATATAT [CACACA_site3340] | 9.93 ± 0.37
14 | TTATAAAAAAAAAAAAAAAAGAAAATGAATTCACGA [CACACA_negctrl_site1248] | 8.19 ± 0.3
15 | CAAAATATTTTTATAACACACATATATATAATGTGC [CACACA_site4767] | 7.8 ± 0.52
16 | TAAATGCACATATACACACACCCAATTTTAAGTTTT [CACACA_site7428] | 9.31 ± 0.3
17 | AAAATAAAATAAAAGTGTACGTTTTAAGAACATTGA [XGTACX_site2382] | 7.76 ± 0.48
18 | TATAAATTTATAAATAGTACATATATTTATATATAT [XGTACX_site6433] | 8.12 ± 0.64
19 | ATTTTCATGATAAAGGTGCAATTATTTTTATAAGAA | 10.9 ± 0.53
20 | TAGTGATATAATTATGTGCACTTAATACAGGTCGAT | 10.9 ± 0.3
21 | AAATTAAAGATAAAAGTGCAAAATTATAAATTTATT | 9.64 ± 0.071
22 | ATTACAATATATACGTGTACATATTACCACCGCTAC [XGTACX_site2308] | 8.46 ± 0.7
23 | AACTATTTTATTATATGTACTTACGAATTTATAAAA [XGTACX_site5262] | 7.87 ± 0.35
24 | TCCTTATATTTGCACACACACACAAGAAAATGAAAA [CACACA_site6613] | 10.3 ± 0.54

Row | Sequence | gcPBM binding intensity (ln)
25 | TAATTATGCCAACACACACACACACCCAACTAAAAA [CACACA_site8823] | 8.22 ± 0.25
26 | AATAGCAATTTGGGGTGTACACACACCTTATTTAAA [XGTACX_site2234] | 8.04 ± 0.23
27 | AAAATATAATATAATGCACACATAAACAAAAAAAAA [CACACA_site8161] | 10.9 ± 0.74
28 | ACATAATTATTATGCACACATATTTTTATGTATTTA [CACACA_site698] | 10.3 ± 0.48
29 | GTGTTAAATTTTTGAACATGCAAGTTTTATTATTGA [TGCATGCA_site478] | 7.58 ± 0.56
30 | TAATCATAAAAAAATACACACATATAAAATATAGAT [CACACA_site7020] | 7.51 ± 0.63
31 | TATAGATACACTTTGTGTACATAAAAATTGTATTAA [XGTACX_site7137] | 7.66 ± 0.29
32 | TACGTCTTTTTTTTGGTGCATAATTTTTTTGTACAA | 11.2 ± 0.44
33 | AACAAAATAAAAAGTAATCTTATTTATTAAAATTTT [CACACA_negctrl_site419] | 7.25 ± 0.43
34 | TGTAGAAATGGGTGCACACACATATAAAATCTATAT [CACACA_site7224] | 10.4 ± 0.59
35 | TATATATTAATATTTACACACATGCGCACCCATAAA [CACACA_site2410] | 9.86 ± 0.57
36 | GGTGCACCCATATACACACACAAATACAATGATAAA [CACACA_site1132] | 9.99 ± 0.56
37 | GATTAACAACATATTAGTACATATATTATATATATA [XGTACX_site7646] | 8.61 ± 0.23
38 | CATATGCATACTATACGTACATATGTATATAATATA [XGTACX_site7738] | 8.03 ± 0.42
39 | CATATTCCCCCCCACACACACACACGCATACATACC [CACACA_site7148] | 10.8 ± 0.33
40 | CTTATTTTGTTATAAGTGCATTTTTTAAAATTTCTT | 9.05 ± 0.42
41 | ATATATATATATATAGTGCAAATATCTTCTTTATAA | 10.4 ± 0.26
42 | TTTTTTTCTCACAATCGTACATAAATACATATATAT [XGTACX_site3150] | 8.12 ± 0.54
43 | CTTTTTTTTTTTTTTGCACACACATATATAAATATA [CACACA_site3950] | 9.74 ± 0.042
44 | AAAATTATGCAGTAGGTGCAATACCCTCGGCTTTTT [GTGCAC_site9556] | 11.1 ± 0.64
45 | AATATATAAATTAATACATGCACATATAGAAAGGGA [TGCATGCA_site472] | 8.7 ± 0.52
46 | AATATGTTATAAATATGTTATAAATAATAAATAAAT [GTGCAC_negctrl_site135] | 7.74 ± 0.62
47 | TATGTTTACATATACGTGCACATGAATGTATACATT [GTGCAC_site9894] | 10.7 ± 0.29
48 | AGAAGAAATATGTAAAAAATTTTATATTCACACACA [GTGCAC_negctrl_site441] | 8.15 ± 0.33

Row | Sequence | gcPBM binding intensity (ln)
49 | TTTTTTTTGATATATACACACAATAAATAAATATAA [CACACA_site7400] | 7.78 ± 0.39
50 | CATATATATATATGAACACACAAAAAGAATATTTCC [CACACA_site1493] | 7.62 ± 0.63
51 | TTACTTAATAGACACACACACAAAAAAAAAAAAAAA [CACACA_site6572] | 8.12 ± 0.49
52 | ATTTTAATAAAATATGTACACACATACACCCATATA [CACACA_site8326] | 8.15 ± 0.34
53 | ATAAAATAAAACAACACACACGAATGTATAAATATA [CACACA_site4643] | 7.66 ± 0.66
54 | ATTGCCATTGTTAATGCATGTAACAATTCAGCTCAT [TGCATGCA_site56] | 8 ± 0.83
55 | ATACATACATATGTATGTACGTATGTATGTATGTAT [XGTACX_site3853] | 8 ± 0.2
56 | AATATATATTTATATTGTACATATATATATATTTCT [XGTACX_site2603] | 7.55 ± 0.34
57 | GATTAATACACATTCTTCCGACATAATAAGAAAAAG [GTGCAC_negctrl_site7] | 8.04 ± 0.38
58 | ATGGATTATACGTGCACACATATATACAAATAAATA [CACACA_site640] | 11.19 ± 0.035
59 | AATGAATATAGTACTGAATGTAATTTAAGGTTTTCC [CACACA_negctrl_site1548] | 7.53 ± 0.68
60 | ATAGTTTAATTTATATGTACATATAATATTGATTTG [XGTACX_site7520] | 7.89 ± 0.41
61 | CATATAAAAATGTGCACACACACACCGATATATATT [CACACA_site4940] | 9.59 ± 0.17
62 | ATGGATTTTACCATAGCACACATATATGAATATTTT [CACACA_site8535] | 7.96 ± 0.54
63 | TATAAAATAAATTGTGCACACATATTTATAAATATG [CACACA_site2330] | 10.71 ± 0.078
64 | ATATGAAACATGAAGGTGCATAATGTGTATATTTAT | 11.3 ± 0.69
65 | ACTAATAATTTGTCGGTGCATAAAATTATTTTTATT [GTGCAC_site9840] | 10.8 ± 0.43
66 | TTTTTGTTATTTTTAGTGCACATTTAAGGGTGTATT | 11.4 ± 0.53
67 | ATTTTATATACAAAATGTACATATTTATTATATATG [XGTACX_site6732] | 7.74 ± 0.5
68 | TGTTATTAAAATATAGTGCATAATTAACCATTATAA [GTGCAC_site9594] | 10.8 ± 0.65
69 | AAAAAAAAAAAATTATGTACATATTATATATAATGG [XGTACX_site2885] | 7.77 ± 0.45
70 | AATGTCCTTATTTGCACACACACATATAAGAAATTT [CACACA_site3186] | 9.91 ± 0.23
71 | AATAATATTTATTTTTGTACATATGTGCATTATAAA [XGTACX_site3682] | 11 ± 0.98
72 | AAGATAAAATTATGCACACATACGAATAATTTTAAA [CACACA_site1705] | 9.79 ± 0.39

Row | Sequence | gcPBM binding intensity (ln)
73 | AATATAAATAATTATACACACTTAATATATATATAC [CACACA_site5533] | 7.9 ± 0.33
74 | AGGGAAAAAAAAAAAGTGCATTTGTATTAAATGAAT | 9.9 ± 0.028
75 | GGAAAAAATATATGCACACCCCCCAAAAAAAAAAAA [CACACA_site2222] | 10.6 ± 0.2
76 | CCTACAATTCGTAATACACACACATATATATATATA [CACACA_site9251] | 9.29 ± 0.25
77 | AATAATATATATATATATATATATAGATATGTATAT [GTGCAC_negctrl_site653] | 8.04 ± 0.25
78 | TATATATATATAATTGTGCACATAATTTTAAACCAA | 11.1 ± 0.13
79 | ACATATCGGGTGCATTAACACACATTTATTTGAATA [CACACA_site8736] | 11.8 ± 0.52
80 | AAATATTATAGCACCACACACTTATTTTATTTATAT [CACACA_site7133] | 10.8 ± 0.55
81 | TTTATTTGTAACGGTTGTACTTGTATATCATTATGA [XGTACX_site4281] | 7.72 ± 0.4
82 | ATATATATATATATTACACACTTTTTCTTTTTTTTT [CACACA_site2780] | 9.41 ± 0.35
83 | TGTGTATATAAATAATGTACATATATATTTTTTTAT [XGTACX_site7341] | 7.79 ± 0.22
84 | TATATATATATATGTATGCACTTTAATTTTATAAGG | 9.85 ± 0.26
85 | TTTCAAAAAAATAGCTATATTTATATTAATGCACGA [TGCATGCA_negctrl_site63] | 11.9 ± 0.45
86 | AAAATTAAAATACGTACACACCTTATCTTTTTGGCT [CACACA_site4311] | 8.21 ± 0.19
87 | ATATTTTATTATATAGGTACACATAATTTCATGTAA [XGTACX_site415] | 7.83 ± 0.52
88 | AATGCTATCATTAATGCACACATTTAAACTTAATAT [CACACA_site5878] | 11 ± 0.61
89 | CCAGGAAAAATTTATTGTACATATATTTTTATGCTC [XGTACX_site7154] | 7.68 ± 0.53
90 | TTTTCTTGATTTTGTAGTACATTTTTACGATATTTT [XGTACX_site63] | 7.94 ± 0.55
91 | ATAAACATCTAGTGCTGTACACAATTTGATTTTTTT [XGTACX_site3110] | 8.9 ± 0.31
92 | GTTAATATTTTTGGGGGTACTTAAAAAAAAAAAAAA [XGTACX_site1477] | 9.29 ± 0.26
93 | ATGTTATAAGATTTATGTACACACATATACACACCT [XGTACX_site1316] | 8.35 ± 0.21
